# Source: PubChem BioAssay
# The source made the active and inactive calls. Unless noted, no stated cut-off is given here; in the data, active means inhibition above about 80%; inactive means the rest.
# What was measured:
# [1] = LFS_MB_P medulloblastoma growth inhibition, cell-based, chromothripsis tumors, cisplatin or BGB combos (AID 1671449); details: LFS_MB_P medulloblastoma cells;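 further: cells exposed for 96 hours; 0% = vehicle DMSO and 100% = killing by high DMSO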
# [2] = HDN33 neuroblastoma growth inhibition, cell-based, chromothripsis tumors, cisplatin or BGB combos (AID 1671450); details: HDN33 neuroblastoma cells, stronger effect = higher value;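 further: cells exposed to compound for four days; 0% = vehicle DMSO and 100% = cell killing by high DMSO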
# [3] = ICB984 medulloblastoma cell growth inhibition, synergistic combos for chromothripsis tumors, cisplatin or BGB combos (AID 1671451; call rule not given here;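 further: cells exposed for 96 hours before readout; 0% = vehicle DMSO and 100% = killing by high DMSO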); details: ICB984 medulloblastoma cells, drug combinations, stronger effect = higher value
# [4] = LFS_MB_1R medulloblastoma cell growth inhibition, synergistic combos for chromothripsis tumors, cisplatin or BGB combos (AID 1671452); details: LFS_MB_1R medulloblastoma cells, stronger effect = higher value;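 further: cells exposed for 96 hours before readout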
# [5] = HTB85 osteosarcoma cell growth inhibition, synergistic combos for chromothripsis tumors, BGB or cisplatin IC20 combos (AID 1671453); details: HTB85 osteosarcoma cells, drug combinations, stronger effect = higher value;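 further: cells exposed for 96 hours before readout; 0% = vehicle DMSO and 100% = high DMSO killing control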
# [6] = CRL2098 osteosarcoma cell growth inhibition, synergistic combos for chromothripsis tumors, BGB or cisplatin IC20 combos (AID 1671454); details: CRL2098 osteosarcoma cells, drug combinations, stronger effect = higher value;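 further: cells exposed for 96 h before readout; 0% = vehicle DMSO and 100% = killing by high DMSO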
# [7] = HD-MB03 medulloblastoma cell growth inhibition, synergistic combos for chromothripsis tumors, BGB or cisplatin IC20 combos (AID 1671455; in the data active means inhibition above about 83%;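 further: 0% = vehicle DMSO and 100% = high DMSO as cytotoxic control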); details: HD-MB03 medulloblastoma cells, stronger effect = higher value
# [8] = UWB1.289 ovarian carcinoma cell growth inhibition, synergistic combos for chromothripsis tumors, BGB or cisplatin combos (AID 1671456); details: UWB1.289 ovarian carcinoma cells, stronger effect = higher value;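 further: cells exposed to compound for four days; 0% = vehicle DMSO and 100% = killing by high DMSO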
# [9] = LFS_MB_2R medulloblastoma cell growth inhibition, synergistic combos for chromothripsis tumors, cisplatin combos (AID 1671457); details: LFS_MB_2R medulloblastoma cells, stronger effect = higher value;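 further: cells exposed to compound for four days before readout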
# [10] = MDA-MB-436 breast carcinoma cell growth inhibition, synergistic combos for chromothripsis tumors, BGB or cisplatin combos (AID 1671458; call rule not given here;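 further: cells exposed for 96 hours; 0% = vehicle DMSO and 100% = killing by high DMSO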); details: MDA-MB-436 breast carcinoma growth inhibition, drug combinations, stronger effect = higher value
# [11] = UWB1.289_BRCA1 ovarian cancer growth, cell-based, BGB or cisplatin combinations (AID 1671459); details: UWB1.289 BRCA1 ovarian carcinoma, drug combinations, stronger effect = higher value
# [12] = human astrocyte viability loss, single and combined drugs, cytotoxicity control for chromothriptic childhood tumor combination screen, cell-based, BGB or cisplatin IC20 combos (AID 1671460); details: Human astrocytes, drug combinations, stronger effect = higher value;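 further: cells exposed to compounds for 96 hours before viability readout; 0% = vehicle and 100% = killing control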
# [13] = growth inhibition of BT084 medulloblastoma cells, cell-based, ICGC_MB145, cisplatin and BGB IC40 combos (AID 1671461); details: drug combinations, stronger effect = higher value;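 further: cells exposed to drugs for 96 hours; 0% = vehicle DMSO and 100% = high DMSO full killing control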
# [14] = growth inhibition of RCMB18 medulloblastoma cells, cell-based, cisplatin and BGB IC40 combos (AID 1671462); details: stronger effect = higher value;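 further: cells exposed to compound for four days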
# [15] = growth inhibition of CRL1545 osteosarcoma cells, cell-based, cisplatin and BGB IC20 combos (AID 1671464); details: stronger effect = higher value;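 further: cells exposed to compound for 96 hours before readout; 0% = vehicle DMSO and 100% = high DMSO killing control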
# [16] = viability rescue of complex I mutant cybrids, primary screen, cell-based, galactose medium, ATP luminescence (AID 1645843;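 active means z-score of at least 1.8 in each of two replicates, scored against plate mean and spread of sample wells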;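 further: positive z means more ATP and so rescue of galactose-driven cybrid death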); details: complex I mutant cybrid cells, 72 h, stronger effect = higher value
# [17] = measured here: combination with BGB IC40, at 0.05 µM
# [18] = measured here: with BGB IC20 combination, at 0.5 µM
# [19] = measured here: with cisplatin IC20 combination, at 0.5 µM
# [20] = measured here: combination with cisplatin, at 0.5 µM
# [21] = measured here: combination with cisplatin, at 5 µM
compound,measurement,setting,value
C=C1C(=O)O[C@@H]2C=C(C)CCC=C(C)CC[C@@H]12,inhibition,"[1]; at 0.5 µM, stronger effect = higher value",-19.3% (inactive)
same,inhibition,"[1]; measured here: combination with BGB IC20, at 0.005 µM",-3.36%
same,inhibition,"[1]; measured here: combination with BGB IC40, at 0.005 µM",-13.6%
same,inhibition,[1]; [17],7.16%
same,inhibition,"[1]; measured here: combination with cisplatin, at 0.5 µM, stronger effect = higher value",-51.8%
same,inhibition,"[1]; measured here: combination with cisplatin, at 5 µM, stronger effect = higher value",114%
same,inhibition,"[2]; BGB combo, at 5 µM",5.76%
same,inhibition,[2]; at 0.5 µM,-17.6% (inactive)
same,inhibition,"[2]; cisplatin combo, at 5 µM",29.9%
same,inhibition,[2]; [18],-23.4%
same,inhibition,[2]; [19],-29.2%
same,inhibition,"[2]; single agent, at 5 µM",38.5%
same,inhibition,"[3]; BGB IC20 combo, at 0.005 µM",4.25%
same,inhibition,"[3]; BGB IC40 combo, at 0.005 µM",-33%
same,inhibition,"[3]; BGB IC40 combo, at 0.05 µM",53.7%
same,inhibition,[3]; at 0.5 µM,-17.1% (inactive)
same,inhibition,"[3]; cisplatin combo, at 0.05 µM",51.9%
same,inhibition,"[3]; cisplatin combo, at 0.5 µM",-18%
same,inhibition,"[3]; cisplatin combo, at 5 µM",-19.3%
same,inhibition,"[3]; measured here: 5 uM single agent, at 5 µM",-11.6%
same,inhibition,[4]; at 0.5 µM,-31.9% (inactive)
same,inhibition,[4]; [17],-18.3%
same,inhibition,[4]; [20],-29.4%
same,inhibition,[4]; [21],98.6%
same,inhibition,[5]; at 0.5 µM,-6.12% (inactive)
same,inhibition,"[5]; measured here: with BGB IC20, at 0.5 µM",-12.5%
same,inhibition,"[5]; measured here: with BGB IC20, at 5 µM",51.6%
same,inhibition,"[5]; measured here: with cisplatin IC20, at 0.5 µM",-4.05%
same,inhibition,"[5]; measured here: with cisplatin IC20, at 5 µM",62.5%
same,inhibition,"[5]; single agent, at 5 µM",66.5%
same,inhibition,[6]; at 0.5 µM,-64.3% (inactive)
same,inhibition,"[6]; measured here: combination with BGB at IC20, at 0.5 µM",-14.4%
same,inhibition,"[6]; measured here: combination with cisplatin at IC20, at 0.5 µM",-90.7%
same,inhibition,[7]; at 0.5 µM,-8.56% (inactive)
same,inhibition,"[7]; measured here: combo with BGB at IC20, at 0.5 µM",5.57%
same,inhibition,"[7]; measured here: combo with cisplatin at IC20, at 0.5 µM",-16.5%
same,inhibition,[8]; at 0.5 µM,-5.91% (inactive)
same,inhibition,"[8]; measured here: inhibition with BGB combination, at 0.05 µM",-14.1%
same,inhibition,"[8]; measured here: inhibition with cisplatin combination, at 0.05 µM",-20.4%
same,inhibition,[9]; at 0.5 µM,-23.7% (inactive)
same,inhibition,[9]; [20],-29.5%
same,inhibition,[9]; [21],43.1%
same,inhibition,[10]; at 0.5 µM,-0.98% (inactive)
same,inhibition,"[10]; measured here: BGB combination, at 0.5 µM",1.65%
same,inhibition,"[10]; measured here: BGB combination, at 5 µM",39.9%
same,inhibition,"[10]; measured here: cisplatin combination, at 0.5 µM",-3.72%
same,inhibition,"[10]; measured here: cisplatin combination, at 5 µM",56.7%
same,inhibition,"[11]; BGB combination, concentration series, at 5 µM",44.1%
same,inhibition,[11]; at 0.5 µM,-3.8% (inactive)
same,inhibition,"[11]; cisplatin combination, concentration series, at 5 µM",48.6%
same,inhibition,[12]; at 0.5 µM,3.62% (inactive)
same,inhibition,"[12]; measured here: combo with BGB IC20, at 0.5 µM",4.43%
same,inhibition,"[12]; measured here: combo with cisplatin IC20, at 0.5 µM",0.413%
same,inhibition,[13]; at 0.5 µM,-5.97% (inactive)
same,inhibition,"[13]; cisplatin combination, at 0.5 µM",-9.26%
same,inhibition,"[13]; cisplatin combination, at 5 µM",48.9%
same,inhibition,"[13]; measured here: BGB IC40 combination 0.05 uM, at 0.05 µM",-2.12%
same,inhibition,"[13]; single agent, at 5 µM",20.7%
same,inhibition,[14]; at 0.5 µM,9.79% (inactive)
same,inhibition,"[14]; cisplatin combo, at 5 µM",75.6%
same,inhibition,"[14]; measured here: BGB IC40 combination, at 0.05 µM",6.86%
same,inhibition,[14]; [20],15.7%
same,inhibition,"[14]; single agent, at 5 µM",33.4%
same,inhibition,[15]; at 0.5 µM,8.87% (inactive)
same,inhibition,[15]; [18],-16.3%
same,inhibition,[15]; [19],21.4%
same,inhibition,"[15]; single agent, at 0.05 µM",18.3%
same,inhibition,"[15]; single agent, at 5 µM",72.3%
CCCCCC(=O)N1CCC(n2cc(C3CCCCC3)nn2)CC1,z-score,[16],-0.415 (inactive)
